Experiment [1] in a line: ATG_CRE_CIS: Attagene CIS-FACTORIAL HepG2 Assay for human cAMP Responsive Element (CRE) binding protein 3 (AID 2282926). The settings on record: HepG2 CRE cis-reporter, Attagene multiplexed mRNA; actives raise or lower the signal. The essentials:
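HepG2 cells transiently transfected with cis-element-driven multiple reporter transcription units; CRE reporter mRNA measured 24 h after dosing by RT-PCR, 6-FAM labelling, HpaI digestion and capillary electrophoresis. Bidirectional fit versus DMSO baseline.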

In experiment [2] the target is CCAAT/enhancer-binding protein beta (Homo sapiens) (UniProt P17676). The experiment is described as follows: ATG_C_EBP_CIS: Attagene CIS-FACTORIAL HepG2 Assay for human CCAAT/Enhancer Binding Protein (C/EBP) beta (AID 2282927). As to conditions: HepG2 Attagene cis-factorial transcription factor reporter; actives raise or lower the signal. The essentials: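 HepG2 transiently transfected with multiplexed reporter units under cis-regulatory promoters reporting endogenous C/EBPb activity. After 24 h exposure, reporter mRNA assayed by RT-PCR, fluorescent labelling, HpaI digestion and capillary electrophoresis; bidirectional fitting versus DMSO.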

Experiment [3] in a line: ATG_DR4_LXR_CIS: Attagene CIS-FACTORIAL HepG2 Assay for human Liver X Receptor (LXR), DR4 submotif (AID 2282929). As to conditions: HepG2 Attagene DR4 cis-reporter, mRNA transcription; actives raise or lower the signal. The essentials:
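DR4 cis-reporter in HepG2, 24 h exposure. Detection: RT-PCR, 6-FAM labelling, CE fragment analysis. Endpoint fitted bidirectionally, DMSO = baseline.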

Experiment [4] is described as follows: ATG_AP_2_CIS: Attagene CIS-FACTORIAL HepG2 Assay for human Activator Protein 2 (AP-2) (AID 2282932). The settings on record: HepG2 AP-2 cis-reporter, Attagene transcription factor profiling; actives raise or lower the signal. The procedure, abridged:
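HepG2 cells transiently transfected with cis-element reporter units and exposed for 24 h. Reporter mRNA measured by RT-PCR, FAM labelling, HpaI digestion and capillary electrophoresis. Changes in either direction fitted relative to DMSO.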

Experiment [5] in a line: ATG_BRE_CIS: Attagene CIS-FACTORIAL HepG2 Assay for human Bone Morphogenetic Protein (BMP) Response Element (BRE) (AID 2282933). The settings on record: HepG2 BMP response element reporter, Attagene transcription factor profiling; actives raise or lower the signal. The procedure, abridged:
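HepG2 cells transiently transfected with CIS reporter units (endogenous TF activity, BMP response element), dosed 24 h. Reporter mRNA quantified by RT-PCR, fluorescent labelling and capillary electrophoresis; bidirectional fit vs DMSO baseline.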

Experiment [6] concerns the target Transcription factor E2F1 (Homo sapiens) (UniProt Q01094). As to the kind of experiment: ATG_E2F_CIS: Attagene CIS-FACTORIAL HepG2 Assay for human E2F Transcription Factor 1 (AID 2282935). The settings on record: HepG2 Attagene cis-reporter, E2F reporter RNA transcripts; actives raise or lower the signal. The procedure, abridged: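 Endogenous E2F1 activity read through cis-promoter reporter units transfected into HepG2. After 24 h compound treatment, reporter mRNA measured by RT-PCR, HpaI digestion and capillary electrophoresis. Bidirectional fit versus DMSO.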

Experiment [7] can be described thus: ATG_EGR_CIS: Attagene CIS-FACTORIAL HepG2 Assay for human Early Growth Response 1 (EGR1) (AID 2282938). The settings on record: HepG2 Attagene CIS-FACTORIAL EGR reporter mRNA; actives raise or lower the signal. The essentials:
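Endpoint derived by bidirectional fitting versus DMSO vehicle. Method: cis-promoter reporter units transfected into HepG2, 24 h dosing, RNA isolation, RT-PCR with 6-FAM primer extension and HpaI digestion, then capillary electrophoresis fluorescence detection.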

Experiment [8] can be described thus: ATG_M_19_CIS: Attagene CIS-FACTORIAL HepG2 Assay for M19 Transcription Factor (Internal Marker) (AID 2282939). As to conditions: HepG2 Attagene CIS-FACTORIAL M19 internal marker reporter; actives raise or lower the signal. The essentials: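 HepG2 cells transiently transfected with cis-regulated multiplexed reporter units, dosed 24 h. Reporter mRNA quantified by RT-PCR and capillary electrophoresis; internal background marker fitted bidirectionally versus DMSO.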

Experiment [9] in a line: ATG_Ets_CIS: Attagene CIS-FACTORIAL HepG2 Assay for human Erythroblast Transformation Specific (ETS) (AID 2282941). As to conditions: HepG2 ETS cis-reporter transcription, actives raise or lower the signal. The essentials: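 Steps: transfect HepG2 with multiple reporter units; treat compound 24 h; isolate RNA, DNase-treat, reverse-transcribe; PCR-amplify, label with 6-FAM, digest with HpaI; separate by capillary electrophoresis. Activity fitted both directions versus DMSO.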

In experiment [10] the target is Hepatocyte nuclear factor 3-beta (Homo sapiens) (UniProt Q9Y261). As to the kind of experiment: ATG_FoxA2_CIS: Attagene CIS-FACTORIAL HepG2 Assay for human Forkhead box A2 (FOXA2) (AID 2282942). As to conditions: HepG2 cis-reporter transcription factor activity, 24 h; actives raise or lower the signal. The essentials: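 Measured: reporter mRNA induction or loss in HepG2 transiently carrying multiple cis-regulated reporter units, 24 h after dosing. Quantified by RT-PCR plus capillary electrophoresis, normalised to DMSO.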

The nature of experiment [11]: ATG_FoxO_CIS: Attagene CIS-FACTORIAL HepG2 Assay for human Forkhead box O (FoxO) (AID 2282943). The settings on record: HepG2 Attagene cis-reporter, FoxO element, mRNA; actives raise or lower the signal. The procedure, abridged:
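HepG2 cells transiently transfected with cis-element-driven reporter units report endogenous FoxO activity. After 24 h chemical exposure, reporter mRNA quantified by RT-PCR, fluorescent labeling, HpaI digestion and capillary electrophoresis; bidirectional fit versus DMSO.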

Experiment [12] is described as follows: ATG_GATA_CIS: Attagene CIS-FACTORIAL HepG2 Assay for human GATA Binding Protein (AID 2282944). The settings on record: HepG2 GATA cis-element reporter, Attagene multiplex mRNA; actives raise or lower the signal. The procedure, abridged:
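HepG2 cells transiently transfected with multiplexed cis-element reporter units measure endogenous GATA activity; after 24 h compound exposure, reporter mRNA quantified by RT-PCR and capillary electrophoresis. Changes fitted in both directions vs DMSO.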

Experiment [13] is described as follows: ATG_GLI_CIS: Attagene CIS-FACTORIAL HepG2 Assay for human Zinc Finger Protein GLI1 (AID 2282945). As to conditions: HepG2, Attagene cis-factorial reporter mRNA, GLI element; actives raise or lower the signal. The procedure, abridged: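 Transiently transfected HepG2 cells report endogenous transcription factor activity via cis-element-driven reporter units. After 24 h compound exposure, reporter mRNA was measured by RT-PCR with capillary electrophoresis; bidirectional fitting against DMSO baseline.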

Experiment [14] can be described thus: ATG_M_06_CIS: Attagene CIS-FACTORIAL HepG2 Assay for M06 Transcription Factor (Internal Marker) (AID 2282950). As to conditions: HepG2 Attagene CIS-FACTORIAL M06 internal marker reporter; actives raise or lower the signal. The essentials:
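Internal background marker within multiplexed cis-reporter HepG2 system. Cells transiently transfected, dosed 24 h; reporter mRNA measured by RT-PCR, HpaI digestion and capillary electrophoresis. Bidirectional fit relative to DMSO.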

Experiment [15] deals with Hepatocyte nuclear factor 6 (Homo sapiens) (UniProt Q9UBC0). As to the kind of experiment: ATG_HNF6_CIS: Attagene CIS-FACTORIAL HepG2 Assay for human Hepatocyte Nuclear Factor 6 (HNF6) (AID 2282952). As to conditions: HepG2 Attagene cis-factorial HNF6 reporter transcription; actives raise or lower the signal. The procedure, abridged:
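HepG2 cells transiently transfected with cis-element-driven multiplexed reporter units measuring endogenous transcription factor activity. After 24 h exposure, reporter mRNA quantified by RT-PCR, FAM-labelled fragments and capillary electrophoresis; bidirectional fitting versus DMSO.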

Experiment [16] is described as follows: ATG_MRE_CIS: Attagene CIS-FACTORIAL HepG2 Assay for human Metal Responsive Element (MRE) (AID 2282954). The settings on record: HepG2 MRE cis-reporter transcription, Attagene multiplex; actives raise or lower the signal. The procedure, abridged: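 HepG2 cells transiently transfected with cis-element-driven reporter units; mRNA measured 24 h after dosing. Reporter transcripts quantified by RT-PCR, FAM labelling, HpaI digestion and capillary electrophoresis; bidirectional fit versus DMSO.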

Experiment [17] addresses Paired box protein Pax-6 (Homo sapiens) (UniProt P26367). The experiment is described as follows: ATG_Pax6_CIS: Attagene CIS-FACTORIAL HepG2 Assay for human Paired Box 6 (PAX6) (AID 2282956). The settings on record: HepG2 CIS-FACTORIAL PAX6 reporter transcription, RNA readout; actives raise or lower the signal. The procedure, abridged: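 Transient MRTU transfection of HepG2 → compound exposure 24 h → TriZol RNA, oligo(dT) RT → PCR, 6-FAM primer extension, HpaI cut → capillary electrophoresis; activity fitted both directions against DMSO.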

The nature of experiment [18]: ATG_PXRE_CIS: Attagene CIS-FACTORIAL HepG2 Assay for human Pregnane X Receptor Element (PXRE) (AID 2282957). The settings on record: HepG2 Attagene CIS-FACTORIAL PXRE reporter, mRNA; actives raise or lower the signal. The procedure, abridged:
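HepG2 cells transiently transfected with cis-element-driven multiplexed reporter units; after 24 h chemical exposure, reporter mRNA measured by RT-PCR, 6-FAM labelling, HpaI digestion and capillary electrophoresis. Bidirectional fitting relative to DMSO.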

A short description of experiment [19]: ATG_Sox_CIS: Attagene CIS-FACTORIAL HepG2 Assay for human SRY-box transcription factor (SOX) (AID 2282960). As to conditions: HepG2 Attagene cis-factorial SOX reporter, mRNA; actives raise or lower the signal. The procedure, abridged: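 Gain- or loss-of-signal endpoint, fitted bidirectionally with DMSO as negative control. Based on reporter mRNA from transfected HepG2 cells harvested 24 h post-treatment and quantified via RT-PCR and capillary electrophoresis.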

Experiment [20] concerns the target Androgen receptor (Homo sapiens) (UniProt P10275). The experiment is described as follows: ATG_AR_TRANS: Attagene TRANS-FACTORIAL HepG2 Assay for human Androgen Receptor (AR) (AID 2282973; active = hit-call score of the fitted dose curve at least 0.9, where 1 is the maximum). As to conditions: HepG2 Attagene TRANS-FACTORIAL AR reporter transcription. The essentials: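 HepG2 cells transiently transfected with AR-Gal4 chimera and GAL4-UAS reporter units; chemical exposure 24 h. Reporter mRNA quantified by RT-PCR with fluorescent labelling and capillary electrophoresis; gain-of-signal fitted against DMSO.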

Structures are written as SMILES. Records with an inconclusive call do not appear. The source made the active and inactive calls. Rule for the calls, unless noted: active = hit-call score of the fitted dose curve at least 0.9, where 1 is the maximum; inactive = score below 0.9.

The text below walks through data of PubChem BioAssay (EPA / NIEHS).

CCAAT/enhancer-binding protein beta (Homo sapiens), sequence (P17676 whole entry, looked up): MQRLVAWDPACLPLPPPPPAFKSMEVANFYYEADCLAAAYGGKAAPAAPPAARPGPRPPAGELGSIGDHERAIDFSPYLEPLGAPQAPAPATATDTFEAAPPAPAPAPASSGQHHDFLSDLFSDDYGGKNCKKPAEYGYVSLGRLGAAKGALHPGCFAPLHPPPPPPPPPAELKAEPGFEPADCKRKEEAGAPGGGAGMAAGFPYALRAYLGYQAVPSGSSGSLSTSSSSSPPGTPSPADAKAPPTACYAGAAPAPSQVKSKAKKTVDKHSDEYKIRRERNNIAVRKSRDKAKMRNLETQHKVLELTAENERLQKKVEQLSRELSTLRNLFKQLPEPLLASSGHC
Paired box protein Pax-6 (Homo sapiens), sequence (P26367 whole entry, looked up): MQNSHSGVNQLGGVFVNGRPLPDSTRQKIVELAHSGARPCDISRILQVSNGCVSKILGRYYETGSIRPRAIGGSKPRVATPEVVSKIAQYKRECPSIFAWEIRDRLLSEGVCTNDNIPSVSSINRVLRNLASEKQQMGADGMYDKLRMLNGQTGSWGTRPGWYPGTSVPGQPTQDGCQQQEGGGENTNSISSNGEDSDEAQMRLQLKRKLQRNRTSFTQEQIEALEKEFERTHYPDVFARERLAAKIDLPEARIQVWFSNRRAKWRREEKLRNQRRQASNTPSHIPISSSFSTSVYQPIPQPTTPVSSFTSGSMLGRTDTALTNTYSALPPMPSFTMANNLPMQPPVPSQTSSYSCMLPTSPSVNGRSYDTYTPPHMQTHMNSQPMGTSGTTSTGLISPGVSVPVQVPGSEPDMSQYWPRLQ
Hepatocyte nuclear factor 6 (Homo sapiens), sequence (Q9UBC0 whole entry, looked up, the tested form may be a part): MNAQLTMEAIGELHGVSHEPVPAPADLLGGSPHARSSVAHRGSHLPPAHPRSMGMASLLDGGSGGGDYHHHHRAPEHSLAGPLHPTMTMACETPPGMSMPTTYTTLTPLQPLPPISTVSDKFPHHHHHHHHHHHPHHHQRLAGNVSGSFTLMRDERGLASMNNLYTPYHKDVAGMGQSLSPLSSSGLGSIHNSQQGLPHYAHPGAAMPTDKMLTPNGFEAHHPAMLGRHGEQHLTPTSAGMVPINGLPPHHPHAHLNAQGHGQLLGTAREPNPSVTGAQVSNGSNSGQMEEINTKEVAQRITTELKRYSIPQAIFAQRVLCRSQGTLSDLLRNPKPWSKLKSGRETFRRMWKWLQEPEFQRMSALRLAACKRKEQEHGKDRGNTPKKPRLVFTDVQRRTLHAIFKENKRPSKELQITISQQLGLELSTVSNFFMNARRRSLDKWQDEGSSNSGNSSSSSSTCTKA
Hepatocyte nuclear factor 3-beta (Homo sapiens), sequence (Q9Y261 whole entry, looked up): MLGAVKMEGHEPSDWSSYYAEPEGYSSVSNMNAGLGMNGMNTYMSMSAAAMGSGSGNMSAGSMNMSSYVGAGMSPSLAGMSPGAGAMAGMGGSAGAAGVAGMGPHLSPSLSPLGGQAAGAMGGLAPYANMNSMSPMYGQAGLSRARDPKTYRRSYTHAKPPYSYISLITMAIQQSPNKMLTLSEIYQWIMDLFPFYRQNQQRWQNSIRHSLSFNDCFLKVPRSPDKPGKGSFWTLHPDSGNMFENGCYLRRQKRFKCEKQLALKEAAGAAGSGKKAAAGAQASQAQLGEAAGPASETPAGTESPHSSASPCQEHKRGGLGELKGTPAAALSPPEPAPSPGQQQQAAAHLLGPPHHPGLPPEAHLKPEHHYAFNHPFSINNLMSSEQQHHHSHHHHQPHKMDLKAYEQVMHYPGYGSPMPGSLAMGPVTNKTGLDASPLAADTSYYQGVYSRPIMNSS
Transcription factor E2F1 (Homo sapiens), sequence (Q01094 whole entry, looked up): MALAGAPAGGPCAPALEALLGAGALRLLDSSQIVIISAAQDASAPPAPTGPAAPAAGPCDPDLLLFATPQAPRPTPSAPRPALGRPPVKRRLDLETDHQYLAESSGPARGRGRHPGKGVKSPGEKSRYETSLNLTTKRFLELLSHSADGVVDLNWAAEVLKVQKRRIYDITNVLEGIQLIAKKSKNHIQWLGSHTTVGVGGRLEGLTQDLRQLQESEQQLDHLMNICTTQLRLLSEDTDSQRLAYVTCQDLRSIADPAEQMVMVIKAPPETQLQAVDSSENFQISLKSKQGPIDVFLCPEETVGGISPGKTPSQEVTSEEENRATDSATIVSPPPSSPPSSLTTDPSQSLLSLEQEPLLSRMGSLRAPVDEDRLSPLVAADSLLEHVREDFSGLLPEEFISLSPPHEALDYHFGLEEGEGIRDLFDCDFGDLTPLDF
Androgen receptor (Homo sapiens), sequence (P10275 whole entry, looked up, the tested form may be a part): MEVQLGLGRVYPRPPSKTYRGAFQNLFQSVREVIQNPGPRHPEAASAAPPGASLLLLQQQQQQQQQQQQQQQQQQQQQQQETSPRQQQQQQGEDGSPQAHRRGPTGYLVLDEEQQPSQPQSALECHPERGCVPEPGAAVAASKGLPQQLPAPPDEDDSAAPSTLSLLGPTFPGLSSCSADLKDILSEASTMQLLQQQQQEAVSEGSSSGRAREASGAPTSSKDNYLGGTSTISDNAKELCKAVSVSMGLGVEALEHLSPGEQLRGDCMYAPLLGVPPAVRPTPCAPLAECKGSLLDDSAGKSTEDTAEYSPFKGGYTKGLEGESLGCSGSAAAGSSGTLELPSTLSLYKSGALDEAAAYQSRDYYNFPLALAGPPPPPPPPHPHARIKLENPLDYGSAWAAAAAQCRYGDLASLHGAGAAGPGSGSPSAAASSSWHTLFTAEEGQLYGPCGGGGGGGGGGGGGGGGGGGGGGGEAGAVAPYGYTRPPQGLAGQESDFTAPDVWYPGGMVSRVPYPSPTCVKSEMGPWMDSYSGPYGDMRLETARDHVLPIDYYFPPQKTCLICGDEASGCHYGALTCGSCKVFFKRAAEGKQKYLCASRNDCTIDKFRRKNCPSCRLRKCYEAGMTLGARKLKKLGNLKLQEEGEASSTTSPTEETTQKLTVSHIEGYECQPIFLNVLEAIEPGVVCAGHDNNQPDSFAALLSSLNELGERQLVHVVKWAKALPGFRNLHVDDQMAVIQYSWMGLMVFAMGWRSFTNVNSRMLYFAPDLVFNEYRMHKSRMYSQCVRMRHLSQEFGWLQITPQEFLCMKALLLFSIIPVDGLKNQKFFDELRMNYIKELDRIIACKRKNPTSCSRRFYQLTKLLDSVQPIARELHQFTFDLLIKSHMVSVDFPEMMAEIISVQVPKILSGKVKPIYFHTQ

Regarding `CCCCOP(=O)(O)OCCCC`, the compound was called inactive in experiment [1], in [2], in [3], in experiment [4], in experiment [5] and in experiment [6]. Further, the compound was called inactive in experiment [7], in experiment [8], in experiment [9], in [10], in [11] and in [12]. For the same compound, the outcome in experiment [13], in [14], in [15], in [16], in experiment [17] and in experiment [18] was inactive. The compound was called inactive in experiment [19] and in [20].
Consider `[Cl-].[Cl-].[Cl-].[Yb+3]`, for which the outcome in experiment [1], in experiment [2], in experiment [3], in experiment [4], in experiment [5] and in experiment [6] was inactive. Besides, the call in experiment [7], in [8], in [9], in experiment [10], in experiment [11] and in experiment [12] was inactive. Further, the call in [13], in experiment [14], in [15], in experiment [16], in experiment [17] and in experiment [18] was inactive. In experiment [19], the call was inactive.
Consider `CCCCOC(=O)CCC(=O)OCCCC`, for which the call in experiment [1], in [2], in [3], in [4], in [5] and in experiment [6] was inactive. In addition, the outcome in experiment [7], in experiment [8], in experiment [9], in [10], in [11] and in experiment [12] was inactive. In addition, the outcome in [13], in experiment [14], in experiment [15], in [16], in experiment [17] and in experiment [18] was inactive. Further, the compound was classed as inactive in experiment [19].
On to `C=CCN(CC=C)C(=O)C(Cl)Cl`, for which the outcome in experiment [1], in experiment [2], in experiment [3], in experiment [4], in experiment [5] and in experiment [6] was inactive. Also, the compound was classed as inactive in experiment [7], in experiment [8], in experiment [9], in [10], in experiment [11] and in experiment [12]. The call in experiment [13], in [14], in experiment [15], in [16], in [17] and in experiment [19] was inactive. The AC50 – broadly, the midpoint of the concentration-response curve, whichever way the signal moves – in [18] is 43.9 µM (active).
Regarding `CCOP(=O)(OCC)OCC`, the call in [1], in experiment [2], in experiment [3], in [4], in [5] and in experiment [6] was inactive. Further, the outcome in experiment [7], in experiment [8], in [9], in [10], in [11] and in experiment [12] was inactive. The call in experiment [13], in experiment [14], in [15], in [16], in experiment [17] and in experiment [18] was inactive. In [19], the call was inactive.
